Measurements taken from paper PMC5540273 (PLoS ONE, 2017).

What was measured:
Conditions in all cases: concentration: 1 μM, replicates: in singlicate; n = 1
FGFR1 = test system: FGFR1
FGFR2 = test system: FGFR2
FGFR3 = test system: FGFR3
FGFR4 = test system: FGFR4
FGR = test system: FGR
FLT1 = test system: FLT1
FLT3-autoinhibited = test system: FLT3-autoinhibited
FLT3 = test system: FLT3
FLT4 = test system: FLT4
FRK = test system: FRK
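Also: KINOMEscan kinase panel screen.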

| SMILES | %Inh (FGFR1) | %Inh (FGFR2) | %Inh (FGFR3) | %Inh (FGFR4) | %Inh (FGR) | %Inh (FLT1) | %Inh (FLT3-autoinhibited) | %Inh (FLT3) | %Inh (FLT4) | %Inh (FRK) |
| --- | --- | --- | --- | --- | --- | --- | --- | --- | --- | --- |
| Cl.Cl.NC(CNC(=O)c1cc(Br)c(-c2ccnc3[nH]ccc23)s1)c1ccccc1 (stereo not shown) [GSK1322949] | 45% | 39% | 26% | 29% | 14% | 64% | 1% | 90.9% | 17% | 0% |
| COc1cc(Nc2nccc(N3CCC(NC(=O)Nc4ccc5c(c4)OCO5)C3)n2)cc(OC)c1OC (stereo not shown) [GSK1379766] | 0% | 0% | 0% | 0% | 4% | 26% | 8% | 65% | 16% | 0% |
| c1ccc(Oc2ccc(Nc3ccnc4cc(-c5ccc(CN6CCCCC6)o5)ccc34)cc2)nc1 [GW567143] | 9% | 0% | 1% | 1% | 65% | 20% | 67% | 98.4% | 23% | 33% |
| O=C(Nc1n[nH]c2nc(-c3ccccc3O)ccc12)C1CC1 [SB-711880] | 31% | 0% | 0% | 3% | 0% | 3% | 0% | 28% | 0% | 0% |
| CC(=O)Nc1cn2nc(Oc3cccc(NC(=O)c4cccc(C(F)(F)F)c4)c3)ccc2n1 | 0% | 91.4% | 53% | 50% | 93.1% | 98.5% | 0% | 97.4% | 100% | 99.9% |
| N#Cc1cnc2cc(-c3cnc(CNCCN4CCOCC4)s3)ccc2c1Nc1ccc(Oc2ccccc2)cc1 [GW664114] | 0% | 0% | 2% | 0% | 96.7% | 53% | 7% | 70% | 22% | 17% |
| Nc1ncnc2scc(-c3ccc(NC(=O)Cc4cc(F)ccc4F)cc3)c12.O=C(O)C(F)(F)F [SB-731254-M] | 28% | 100% | 0% | 9% | 23% | 90.7% | 89% | 94.1% | 61% | 0% |
| Cc1ccc(NC(=O)c2cccc(N3CCCCC3)c2)cc1-c1ccc(C(=O)NCC2CC2)cc1 [GSK1917008] | 21% | 20% | 21% | 18% | 24% | 34% | 20% | 0% | 13% | 49% |
| O=C1NC(=O)C(c2ccccc2Cl)=C1Nc1cccc(Cl)c1 [SB-342409] | 0% | 4% | 16% | 94.1% | 22% | 11% | 0% | 0% | 0% | 15% |
| CN(c1ccc(F)c(NC(=O)c2cccc(OC(C)(C)C#N)c2Cl)c1)c1ccc2nc(NC(=O)C3CC3)sc2n1 | 48% | 72% | 8% | 26% | 84% | 95.8% | 0% | 96.7% | 99.8% | 71% |
| COc1ccc(C)c(Nc2ccnc(Nc3ccc(-c4cnc[nH]4)cc3)n2)c1.Cl [GW784041] | 23% | 4% | 48% | 100% | 86% | 14% | 0% | 15% | 10% | 69% |
| CC(C)c1nc(-c2ccc(F)c(NS(=O)(=O)c3c(F)cccc3F)c2)c(-c2ccnc(Nc3ccc(N4CCOCC4)nc3)n2)s1 [GSK1804250] | 24% | 11% | 8% | 0% | 97.7% | 88% | 0% | 12% | 97.3% | 89% |
| CC(C)(C)c1ccc(C(=O)Nc2cn3cc(-n4ccnc4)ccc3n2)cc1 | 0% | 22% | 11% | 7% | 0% | 0% | 21% | 71% | 0% | 10% |
| O=C(Nc1n[nH]c2cc(-c3cccs3)ccc12)C1CC1 [SB-731284] | 18% | 0% | 0% | 0% | 0% | 0% | 65% | 59% | 18% | 0% |
| COc1cccc(NC(=O)NCCNc2ccnc(Nc3ccc(F)cc3)n2)c1 [GSK1379879] | 0% | 53% | 2% | 9% | 22% | 15% | 0% | 0% | 0% | 11% |
| Fc1cc(Cl)ccc1Nc1ccnc2cc(-c3ccc(CN4CCOCC4)o3)ccc12 [GW560109] | 40% | 33% | 26% | 30% | 91.2% | 86% | 6% | 53% | 88% | 86% |
